For some of these results: Measured potencies and affinities stand elsewhere.

Common to all, as to parameters: scale not given: direction of the effect not stated beside the values
Assay [1] addresses Protein translocase subunit SecA (Escherichia coli (strain K12)) (UniProt P10408). The assay is described as follows: Assay to Identify E. coli SecA ATPase Inhibitors. In kind it is functional. The note with it: 30 µM.
For assay [2], the target named is T1, Ubiquitin-activating enzyme e1, putative (Leishmania donovani (strain BPK282A1)) (UniProt E9BSI1).
T1 sequence (whole entry): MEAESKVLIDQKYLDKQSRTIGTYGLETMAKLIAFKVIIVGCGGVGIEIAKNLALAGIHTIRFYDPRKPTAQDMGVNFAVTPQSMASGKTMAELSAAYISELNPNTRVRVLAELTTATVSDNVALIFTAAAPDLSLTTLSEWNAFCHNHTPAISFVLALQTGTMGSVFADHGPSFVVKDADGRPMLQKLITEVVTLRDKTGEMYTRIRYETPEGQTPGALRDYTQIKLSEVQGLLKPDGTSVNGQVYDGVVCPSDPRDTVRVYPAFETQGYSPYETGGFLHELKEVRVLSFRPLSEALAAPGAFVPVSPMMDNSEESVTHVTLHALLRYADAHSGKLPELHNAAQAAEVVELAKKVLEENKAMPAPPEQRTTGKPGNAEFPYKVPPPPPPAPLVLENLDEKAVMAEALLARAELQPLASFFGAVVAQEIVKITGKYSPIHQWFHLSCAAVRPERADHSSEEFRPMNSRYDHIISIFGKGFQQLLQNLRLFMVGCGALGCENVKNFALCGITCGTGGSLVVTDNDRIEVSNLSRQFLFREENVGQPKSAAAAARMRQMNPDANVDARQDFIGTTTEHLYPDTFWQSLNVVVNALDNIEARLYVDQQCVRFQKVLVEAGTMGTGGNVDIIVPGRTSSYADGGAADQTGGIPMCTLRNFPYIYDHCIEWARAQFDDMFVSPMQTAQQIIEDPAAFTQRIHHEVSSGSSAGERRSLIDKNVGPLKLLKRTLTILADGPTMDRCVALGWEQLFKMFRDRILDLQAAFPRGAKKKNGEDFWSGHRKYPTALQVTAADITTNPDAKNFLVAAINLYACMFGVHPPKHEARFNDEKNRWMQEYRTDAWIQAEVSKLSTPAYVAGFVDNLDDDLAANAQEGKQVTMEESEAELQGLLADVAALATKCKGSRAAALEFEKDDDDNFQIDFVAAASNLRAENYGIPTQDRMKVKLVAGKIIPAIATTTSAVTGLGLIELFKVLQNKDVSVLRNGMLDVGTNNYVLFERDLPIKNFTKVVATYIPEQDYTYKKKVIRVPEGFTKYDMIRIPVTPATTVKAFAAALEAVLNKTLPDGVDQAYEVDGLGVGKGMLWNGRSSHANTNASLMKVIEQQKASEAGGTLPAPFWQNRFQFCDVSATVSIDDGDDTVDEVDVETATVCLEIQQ
Put plainly: Leishmania donovani Ubiquitin Activating Enzyme (LdE1). In kind it is functional. The note with it: 30 µM.

The target of assay [3] is AMP-activated protein kinase, AMPK (Homo sapiens) (UniProt P54646+O43741+P54619+Q9UGJ0+Q9Y478+Q13131+Q9UGI9). Put plainly: AMP-dependent Kinase enzyme assay. An in vitro enzyme assay that detects ADP turnover that is directly proportional to AMPK activity. This uses naive AMPK that is activated during the assay with MK-8722. In kind it is functional. The note with it: 30 µM.

Assay [4] addresses Sialic acid-binding Ig-like lectin 9 (Homo sapiens) (UniProt Q9Y336). Put plainly: Hs-Siglec9 ALPHAscreen SOP 20170721. The note with it: 10 µM. In general terms: Bead proximity is the source of the signal in Alpha formats.
Assay [5] has as its system Trypanosoma cruzi. The assay is described as follows: Trypanosoma cruzi phosphomannomutase and mannose-1-phosphate guanylyltransferase assay. In kind it is functional. The note with it: 10 µM.
Assay [6] concerns the target T2, Arginase-2, mitochondrial (Homo sapiens) (UniProt P78540).
T2 sequence (whole entry): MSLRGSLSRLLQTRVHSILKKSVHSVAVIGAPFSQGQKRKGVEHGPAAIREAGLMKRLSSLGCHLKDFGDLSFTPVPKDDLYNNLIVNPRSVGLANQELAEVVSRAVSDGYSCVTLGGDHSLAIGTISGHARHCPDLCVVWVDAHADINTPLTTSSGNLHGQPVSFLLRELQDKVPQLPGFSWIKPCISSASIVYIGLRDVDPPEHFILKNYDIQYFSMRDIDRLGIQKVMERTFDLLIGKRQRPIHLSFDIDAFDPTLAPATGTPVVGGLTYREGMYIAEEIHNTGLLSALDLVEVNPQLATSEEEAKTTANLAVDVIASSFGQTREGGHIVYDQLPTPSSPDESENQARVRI
The assay is described as follows: in vitro enzyme assay to detect the production of urea directly proportional to the activity of Arginase II. Further: in the data most compounds retested in dose-response had high values. Type of assay: functional. The note with it: 33.3 µM.

Assay [7] concerns the target T3, Proteasome subunit beta (Trypanosoma cruzi) (UniProt O96673).
T3 sequence (whole entry): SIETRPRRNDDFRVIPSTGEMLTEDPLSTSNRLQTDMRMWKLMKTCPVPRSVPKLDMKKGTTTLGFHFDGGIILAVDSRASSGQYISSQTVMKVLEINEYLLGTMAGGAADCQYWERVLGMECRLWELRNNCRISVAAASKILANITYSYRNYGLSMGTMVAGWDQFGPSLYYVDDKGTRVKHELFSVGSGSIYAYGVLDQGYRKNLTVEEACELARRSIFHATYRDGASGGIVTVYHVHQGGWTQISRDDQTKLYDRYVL
Put plainly: Trypanosoma cruzi proteasome chymotrypsin-like activity (TcProtChymo) assay. Further: in the data most compounds retested in dose-response had high values. In kind it is functional. The note with it: 9.37 µM.

For assay [8], the species on record is Homo sapiens. The assay is described as follows: To identify inhibition of the IFN signalling (Jak-Stat) pathway via expression of an eGFP reporter gene under the control of an IFN-stimulated response element (ISRE) containing MxA promoter. The note with it: 30 µM. In kind it is functional. (In general: Reporter assays use an easily measured gene product as a stand-in for the process of interest.)

For assay [9], the target named is T4, Tyrosyl-tRNA synthetase, putative (Trypanosoma cruzi (strain CL Brener)) (UniProt Q4DSP6).
T4 sequence (whole entry): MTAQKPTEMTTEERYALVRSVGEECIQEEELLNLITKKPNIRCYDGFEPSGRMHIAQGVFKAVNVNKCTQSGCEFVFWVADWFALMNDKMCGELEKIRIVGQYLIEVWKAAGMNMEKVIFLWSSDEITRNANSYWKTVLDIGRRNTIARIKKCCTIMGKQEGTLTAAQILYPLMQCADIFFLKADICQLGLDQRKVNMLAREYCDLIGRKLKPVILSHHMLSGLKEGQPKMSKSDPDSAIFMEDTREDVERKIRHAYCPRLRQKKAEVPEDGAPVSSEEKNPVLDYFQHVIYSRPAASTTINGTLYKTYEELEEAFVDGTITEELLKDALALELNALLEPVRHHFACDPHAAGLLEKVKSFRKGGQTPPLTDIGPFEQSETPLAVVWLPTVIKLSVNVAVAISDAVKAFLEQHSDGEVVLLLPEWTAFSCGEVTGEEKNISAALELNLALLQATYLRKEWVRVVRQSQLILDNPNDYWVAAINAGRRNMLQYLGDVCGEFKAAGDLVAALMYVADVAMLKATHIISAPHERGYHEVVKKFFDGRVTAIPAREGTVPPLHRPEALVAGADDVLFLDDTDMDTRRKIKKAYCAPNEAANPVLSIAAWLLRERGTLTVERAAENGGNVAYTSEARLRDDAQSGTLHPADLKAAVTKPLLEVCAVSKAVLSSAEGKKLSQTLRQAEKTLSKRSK
The assay is described as follows: Trypanosoma cruzi tyrosyl tRNA synthetase (TcYRS) _High Tyrosine SOP. Further: in the data most compounds retested in dose-response had high values. The note with it: 30 µM. In kind it is functional.

For assay [10], the target named is T4, Tyrosyl-tRNA synthetase, putative (Trypanosoma cruzi (strain CL Brener)). The assay is described as follows: Trypanosoma cruzi tyrosyl tRNA synthetase (TcYRS) SOP. In kind it is functional. The note with it: 30 µM.
In assay [11] the target is Chromo domain-containing protein 1 (Saccharomyces cerevisiae (strain ATCC 204508 / S288c) (Baker's yeast)) (UniProt P32657). The assay is described as follows: ScCHD-1 Enzyme Inhibition Assay. Further: in the data most compounds retested in dose-response had high values. In kind it is functional. The note with it: 30 µM.
Chain of Chromo domain-containing protein 1 (Saccharomyces cerevisiae (strain ATCC 204508 / S288c) (Baker's yeast)) (P32657 whole entry, the tested form may be a part): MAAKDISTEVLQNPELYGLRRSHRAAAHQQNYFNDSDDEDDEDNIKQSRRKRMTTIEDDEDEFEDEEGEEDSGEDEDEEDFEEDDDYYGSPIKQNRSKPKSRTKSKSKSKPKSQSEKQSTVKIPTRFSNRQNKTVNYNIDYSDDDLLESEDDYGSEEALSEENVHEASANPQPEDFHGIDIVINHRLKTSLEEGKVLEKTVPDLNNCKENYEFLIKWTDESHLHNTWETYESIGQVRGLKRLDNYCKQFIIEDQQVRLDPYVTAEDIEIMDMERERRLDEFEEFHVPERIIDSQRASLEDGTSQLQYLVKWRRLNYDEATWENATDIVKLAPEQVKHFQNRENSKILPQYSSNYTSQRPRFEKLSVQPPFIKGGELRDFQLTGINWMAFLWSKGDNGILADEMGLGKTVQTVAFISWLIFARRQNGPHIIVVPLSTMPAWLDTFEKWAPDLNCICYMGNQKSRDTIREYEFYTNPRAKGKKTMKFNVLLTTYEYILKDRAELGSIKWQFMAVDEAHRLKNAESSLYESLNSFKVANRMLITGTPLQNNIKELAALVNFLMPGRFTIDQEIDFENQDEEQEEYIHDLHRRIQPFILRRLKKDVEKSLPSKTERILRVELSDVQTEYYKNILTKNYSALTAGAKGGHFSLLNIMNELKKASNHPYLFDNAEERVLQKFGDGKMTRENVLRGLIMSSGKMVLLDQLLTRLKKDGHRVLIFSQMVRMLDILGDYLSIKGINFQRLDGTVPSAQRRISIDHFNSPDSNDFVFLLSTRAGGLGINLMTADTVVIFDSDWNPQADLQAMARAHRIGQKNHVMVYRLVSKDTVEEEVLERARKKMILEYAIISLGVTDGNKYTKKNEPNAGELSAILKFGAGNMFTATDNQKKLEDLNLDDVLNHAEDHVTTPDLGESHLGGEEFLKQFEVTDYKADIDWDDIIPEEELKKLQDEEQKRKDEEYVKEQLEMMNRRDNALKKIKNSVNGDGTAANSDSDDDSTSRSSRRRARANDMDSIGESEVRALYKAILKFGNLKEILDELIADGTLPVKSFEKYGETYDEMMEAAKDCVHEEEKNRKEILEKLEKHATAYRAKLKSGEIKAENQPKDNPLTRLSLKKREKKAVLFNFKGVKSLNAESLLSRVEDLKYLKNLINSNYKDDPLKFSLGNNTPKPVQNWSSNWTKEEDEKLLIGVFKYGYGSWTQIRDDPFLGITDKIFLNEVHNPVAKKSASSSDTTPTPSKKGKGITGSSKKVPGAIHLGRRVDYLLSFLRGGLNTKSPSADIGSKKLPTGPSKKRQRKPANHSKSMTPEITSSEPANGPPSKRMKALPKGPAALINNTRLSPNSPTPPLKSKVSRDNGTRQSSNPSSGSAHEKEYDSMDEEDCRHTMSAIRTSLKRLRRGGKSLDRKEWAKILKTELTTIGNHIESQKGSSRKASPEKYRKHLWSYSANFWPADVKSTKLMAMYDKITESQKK

Chain of Protein translocase subunit SecA (Escherichia coli (strain K12)) (P10408 whole entry): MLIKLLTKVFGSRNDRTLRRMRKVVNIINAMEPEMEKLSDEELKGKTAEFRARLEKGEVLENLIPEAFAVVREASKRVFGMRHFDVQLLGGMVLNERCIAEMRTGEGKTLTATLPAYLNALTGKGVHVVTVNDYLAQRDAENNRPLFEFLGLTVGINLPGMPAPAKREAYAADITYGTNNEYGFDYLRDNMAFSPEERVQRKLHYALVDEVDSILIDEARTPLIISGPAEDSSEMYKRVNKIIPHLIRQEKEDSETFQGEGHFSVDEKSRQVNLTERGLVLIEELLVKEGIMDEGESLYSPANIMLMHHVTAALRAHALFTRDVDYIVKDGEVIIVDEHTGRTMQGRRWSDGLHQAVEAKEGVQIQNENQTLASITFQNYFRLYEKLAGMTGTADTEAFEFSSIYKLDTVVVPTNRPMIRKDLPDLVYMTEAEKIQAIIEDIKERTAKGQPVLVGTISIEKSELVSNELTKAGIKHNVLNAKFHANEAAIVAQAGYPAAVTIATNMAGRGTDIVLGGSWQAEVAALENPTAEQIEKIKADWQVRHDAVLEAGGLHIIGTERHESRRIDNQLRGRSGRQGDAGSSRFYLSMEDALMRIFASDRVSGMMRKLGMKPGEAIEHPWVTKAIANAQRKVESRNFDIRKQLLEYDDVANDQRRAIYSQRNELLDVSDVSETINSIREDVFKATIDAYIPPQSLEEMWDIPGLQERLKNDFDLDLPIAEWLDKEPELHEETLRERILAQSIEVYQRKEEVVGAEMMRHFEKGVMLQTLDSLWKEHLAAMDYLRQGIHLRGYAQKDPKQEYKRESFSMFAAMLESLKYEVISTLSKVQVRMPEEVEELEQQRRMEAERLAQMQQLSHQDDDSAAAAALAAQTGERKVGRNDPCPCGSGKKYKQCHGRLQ
Chain of Sialic acid-binding Ig-like lectin 9 (Homo sapiens) (Q9Y336 whole entry): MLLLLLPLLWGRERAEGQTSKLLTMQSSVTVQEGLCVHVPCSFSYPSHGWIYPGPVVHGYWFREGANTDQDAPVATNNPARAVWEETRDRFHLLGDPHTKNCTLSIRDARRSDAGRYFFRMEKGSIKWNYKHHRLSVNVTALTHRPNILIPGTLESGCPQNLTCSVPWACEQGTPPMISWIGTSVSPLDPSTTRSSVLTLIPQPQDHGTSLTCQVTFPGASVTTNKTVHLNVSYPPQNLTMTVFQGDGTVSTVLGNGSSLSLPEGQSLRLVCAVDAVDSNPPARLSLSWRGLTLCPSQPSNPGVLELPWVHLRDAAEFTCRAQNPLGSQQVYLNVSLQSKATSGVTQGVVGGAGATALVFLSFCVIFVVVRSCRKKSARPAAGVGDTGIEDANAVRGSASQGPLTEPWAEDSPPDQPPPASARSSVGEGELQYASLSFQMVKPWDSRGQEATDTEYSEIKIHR

Take `COc1cccc(CN2CCC(c3nccn3C(C)C)CC2)c1`: the Percent Effect in [1] is -3.84%; in assay [2], 15.6%; in assay [3], 0.593%; in assay [4], 14.9%; in assay [5], 4.23%; in assay [6], -5.52%. The Percent Effect in assay [7] is 11.5%; in assay [8] it was -3.74%; in assay [9], 7.53%; in assay [10], 21%; in [11], -7.09%.
Turning to `CCc1ccc(CCC(=O)N2CCOCC2c2ncon2)cc1` (stereo not drawn), the Percent Effect was 2.75% in assay [1]; -8.11% in [2]; 4.51% in assay [3]; 1.5% in [4]; -2.69% in [5]; 3.14% in [6]. Also, the Percent Effect was 3.05% in [7]; 13.7% in assay [8]; -0.99% in [9]; 1.22% in [10]; 8.82% in [11].
For `CSCc1cccc(C(=O)N2CCN(CC(C)O)CC2)c1` (stereo not drawn), the Percent Effect was -1.86% in [1]; -2.6% in assay [2]; -1.05% in assay [3]; 3.73% in assay [4]; -7.68% in [5]; 2.13% in [6]. For the same compound, the Percent Effect in [7] is 11.8%; in assay [8], 17.2%; in [9] it was 1.94%; in [10], -2.44%; in assay [11], -1.72%.
`Cc1cccnc1NC(=O)C1CCCN1Cc1ccccc1` (stereo not drawn): the Percent Effect in [1] is -3.6%; in assay [2] it was 2.67%; in assay [3] it was -2.13%; in assay [4] it was -2.53%; in [5] it was -9.06%; in assay [6], -3.12%. Besides, the Percent Effect is 21.3% in assay [7]; 16.8% in assay [8]; 0.546% in assay [9]; -1.24% in assay [10]; -9.24% in assay [11].
For `CC(O)CN1CCN(C(=O)c2ccc(Cn3cccn3)cc2)CC1` (stereo not drawn), the Percent Effect in assay [1] is -4.02%; in assay [2] it was 18.9%; in [3], -8.57%; in assay [4] it was 7.3%; in [5] it was 7.08%; in [6], -9.22%. Besides, the Percent Effect in assay [7] was 6.67%; in [8], 3.34%; in assay [9], 7.39%; in [10], 25.9%; in assay [11] it was -12.3%.
As to `CC(C)NC(=O)N1CC[C@@H]2CN(Cc3cccc(Cl)c3)S(=O)(=O)[C@@H]2CC1`, the Percent Effect was -0.309% in assay [1]; 8% in assay [2]; 9.12% in assay [3]; -2.2% in assay [4]; -7.34% in assay [5]; -59.3% in assay [6]. In addition, the Percent Effect in [7] was 13.5%; in assay [8], 35.6%; in [9], 0%; in assay [10], 10%; in assay [11] it was -7.22%.
Consider `CCN(Cc1ccc2c(c1)OCO2)Cc1nc(C)no1`, for which the Percent Effect was 2.35% in assay [1]; 18.9% in assay [2]; -7.63% in assay [3]; -8.65% in [4]; -8.96% in [5]; 2.4% in assay [6]. Besides, the Percent Effect in [7] was 14.9%; in [8], 18.6%; in assay [9], 4.43%; in [10], 6.17%; in [11], -4.89%.
As for `COc1ccc(CNC2CCN(CCc3ccncc3)CC2)cc1O`, the Percent Effect is -6.94% in assay [1]; 16.2% in [2]; -9.03% in assay [3]; 9.91% in assay [4]; 5.27% in assay [5]; 26.7% in [6]. Moreover, the Percent Effect in assay [7] was 10.6%; in [8] it was -0.697%; in assay [9], -6.93%; in [10] it was 8.54%; in assay [11], -9.05%.

(Values after ChEMBL document CHEMBL3988442, “University of Dundee, Small-Polar-MMV Screening Library” (2021).)
